Experimental data taken from PubChem BioAssay AID1903 (Southern Research Specialized Biocontainment Screening …, 2009).
Screen size: about 310,000 compounds; about 1,200 (0.39%) were called active. No rule for the calls is given here. A selection follows. Potency and affinity values are given separately.

Biological target: Large T antigen (Simian virus 40) (UniProt P03070)
Assay: TAg ATPase/helicase activity blockers – biochemical (AID 1903)
Conditions: SV40 large T antigen ATPase/helicase inhibition assay; at 20 µM; stronger effect = higher value

Large T antigen (Simian virus 40), sequence (P03070 whole entry, looked up): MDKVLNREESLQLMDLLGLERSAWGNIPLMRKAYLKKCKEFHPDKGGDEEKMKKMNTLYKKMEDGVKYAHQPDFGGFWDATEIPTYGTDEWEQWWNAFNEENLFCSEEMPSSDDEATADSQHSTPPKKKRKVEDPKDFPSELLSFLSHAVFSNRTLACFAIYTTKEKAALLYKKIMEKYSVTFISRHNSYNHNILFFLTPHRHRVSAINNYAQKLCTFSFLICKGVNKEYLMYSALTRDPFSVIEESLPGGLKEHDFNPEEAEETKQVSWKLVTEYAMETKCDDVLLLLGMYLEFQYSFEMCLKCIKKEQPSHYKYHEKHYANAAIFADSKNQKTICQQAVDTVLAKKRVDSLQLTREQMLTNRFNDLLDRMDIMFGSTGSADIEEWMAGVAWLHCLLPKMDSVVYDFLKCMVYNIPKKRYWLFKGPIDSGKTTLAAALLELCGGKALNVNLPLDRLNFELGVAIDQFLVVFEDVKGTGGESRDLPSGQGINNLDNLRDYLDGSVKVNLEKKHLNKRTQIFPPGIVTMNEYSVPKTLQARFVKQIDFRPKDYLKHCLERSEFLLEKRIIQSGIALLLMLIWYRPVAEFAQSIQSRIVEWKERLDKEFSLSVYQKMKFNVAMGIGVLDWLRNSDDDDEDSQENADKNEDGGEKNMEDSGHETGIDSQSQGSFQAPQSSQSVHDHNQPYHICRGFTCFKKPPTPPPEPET

inhibition, inactive:
O=C(NCc1ccccn1)c1ccc(Cl)c(S(=O)(=O)N2CCCCC2)c1 6.41%
COc1ccc(CNC(=O)C2CCN(S(=O)(=O)N3CCCCC3)CC2)cc1 7.96%
NC(=O)c1cc(S(=O)(=O)N2CCN(c3ccc([N+](=O)[O-])cc3)CC2)cs1 14.4%
CCOC(=O)c1cnc2cc(F)c(F)cc2c1N1CCOCC1 0.2%
O=C(COc1c(Cl)cc(Cl)cc1Cl)c1ccc(Cl)cc1 2.07%
CC(=O)Nc1ccc(NS(=O)(=O)c2ccc3c(c2)oc(=O)n3C)cc1 10.1%
Cc1ccc(NS(=O)(=O)c2ccc3c(c2)oc(=O)n3C)cc1 6.64%
Cc1ccc(NC(=O)CN2C(=O)c3ccccc3S2(=O)=O)c(C)c1 10.7%
CN(C)c1ccc(C(=O)NCC2CCCO2)cc1 (configuration not stated) 5.69%
CCCNC(=O)C(=O)Nc1ccc(N(C)C)cc1 18.4%
CN(C)c1ccc(CNCC2CCCO2)cc1 (configuration not stated) 7.34%
COCC(=O)Nc1ccc(N(C)C)cc1 33.7%
CC1CCN(C(=O)Cn2c(=O)n(CCCC(=O)NCc3ccco3)c(=O)c3sccc32)CC1 8.64%
O=C(Nc1ccccc1C(=O)Nc1ccccc1)c1cccs1 5.41%
Cc1c(C(=O)Nc2cc(S(=O)(=O)N3CCOCC3)ccc2N2CCOCC2)oc2ccccc12 0.37%
CCC(CC)C(=O)Nc1nnc(S(=O)(=O)N(CC)c2ccc(OC)cc2)s1 3.96%
Cc1ccc(S(=O)(=O)N2CCOCC2)cc1C(=O)c1nccn1C 8.29%
Cc1ccc(S(=O)(=O)ON=C2CCN(S(=O)(=O)c3ccccc3)CC2)cc1 1.39%
CC1=C/C(=N\OS(=O)(=O)c2ccccc2)C=CC1=O 26.7%
CCc1nnc(NC(=O)CSc2nnc(Cc3cc(=O)[nH]c(=O)[nH]3)n2-c2ccc(OC)cc2)s1 3.92%
NC(=NCCc1c[nH]c2ccccc12)NS(=O)(=O)c1ccc(F)cc1 -1.17%
CCCNCc1cc(OC)c(OCC(=O)NCCc2ccccc2)cc1Br 6.19%
COc1cccc(NC(=S)N2CCCC2c2ccc(OC)c(OC)c2)c1 (configuration not stated) 12.4%
O=C(O)c1ccccc1NS(=O)(=O)c1cccc(C(F)(F)F)c1 9.6%
O=C(O)c1ccccc1NS(=O)(=O)c1ccc2ccccc2c1 -0.61%
Cc1ccc(-c2nn(C)c(=O)c3ccccc23)cc1S(=O)(=O)N1CCCC1 0.12%
CCn1nc(C(=O)OCc2cccc(S(=O)(=O)N(C)C)c2)c2ccccc2c1=O 8.67%
CN(C)S(=O)(=O)c1cccc(N2C(=O)CC3(CCCCC3)CC2=O)c1 7.26%
O=c1c2ccccc2sn1-c1ccc(S(=O)(=O)N2CCCC2)cc1 9.42%
O=C1CC(c2ccc(O)c(O)c2)Oc2cc(O)cc(O)c21 (configuration not stated) 45.5%
CC(C)=CCc1c(O)ccc2c1OC(c1ccc(O)c(O)c1)CC2=O (configuration not stated) 17%
Cc1ccc(OCCCCN2CCC(C)CC2)c(Br)c1 3.72%
Cc1ccc(C=C2C(=O)c3ccccc3C2=O)o1 12.7%
O=C1/C(=C\c2ccc(Br)o2)Cc2ccccc21 6.99%
O=C(COc1ccc(F)cc1F)N1CCCCCCC1 1.37%
Oc1cccc(NC(=S)Nc2ccccc2)c1 21.3%
Cc1cccc(OCC(=O)Nc2ccc(N3CCCC3)cc2)c1C -18.4%
O=C(O)c1ccc(NC(=S)NC(=O)c2cncc(Br)c2)cc1 13.1%
O=C(NC(=S)Nc1ccc(Cl)cc1)c1cncc(Br)c1 10.2%
O=C(NC(=S)Nc1ccccc1O)c1ccccc1Cl 13.8%
COc1ccc(NC(=S)NC(=O)c2ccccc2Cl)cc1 9.58%
CCOc1ccc(-c2ccc3nnc(SCC(=O)NCC4CCCO4)n3n2)cc1 (configuration not stated) 20.9%
c1ccc2cc(Cn3ccnc3)ccc2c1 5.43%
C/C(=N\NC(=O)COc1ccc(C)cc1[N+](=O)[O-])c1cccs1 15%
N#Cc1ccc(CSc2nc(N)cc(N)n2)cc1 -0.44%
CCOCCCn1c(=O)c2ccccc2n2c(=S)[nH]nc12 31.1%
CC(C)CCn1c(=O)c2ccccc2n2c(CCl)nnc12 12.5%
CC(C)CCn1c(=O)c2ccccc2n2c(CN3CCCC3)nnc12 15.1%
Cn1c(=O)c2ccccc2n2c(=S)[nH]nc12 1.39%
O=C(Nc1ccc(S(=O)(=O)Nc2ncccn2)cc1)c1cnc(Cl)c(Cl)c1 24.8%
Cc1ccn(CCC(=O)Nc2ccc(-c3ccno3)cc2)n1 10.3%
C=C(c1cccc2ccccc12)P(=O)(O)O 8.15%
CCOC(=O)c1c(NC(=O)COC(=O)c2nc(Cl)ccc2Cl)sc(C(=O)N(C)C)c1C 3.76%
Cc1ccc(NC(=O)c2ccc(COc3ccccc3)o2)nc1 -5.11%
CCN(CC)c1ccc(Nc2nc(-c3cccnc3)cs2)cc1 20.5%
Fc1ccc(Nc2nc(-c3cccnc3)cs2)cc1 6.02%
Cc1nc2ncccn2c1-c1csc(Nc2ccccc2)n1 16.1%
Cc1ccc(Nc2nc(-c3c(C)nc4ncccn34)cs2)cc1 17.2%
O=S(=O)(c1cccs1)N1CCC2(CC1)OCCN2S(=O)(=O)c1ccccc1 11.8%
CN(Cc1c(C(=O)N/N=C/c2ccccc2)nnn1-c1nonc1N)c1ccccc1 -1.98%
Cc1c(C(=O)N2CC(C)OC(C)C2)[nH]c2ccc(Br)cc12 (configuration not stated) 0.93%
CCOC(=O)C(NCc1ccc(OC)cc1)(NC(C)=O)C(F)(F)F (configuration not stated) 0.08%
O=C1NC(=O)/C(=C\c2ccccc2OCc2ccc([N+](=O)[O-])cc2)N1 16%
O=Cc1ccccc1OCCOc1ccc([N+](=O)[O-])cc1 26.7%
C=CCn1c(-c2cccc(Cl)c2)n[nH]c1=S 4.07%
CCCCCC(=O)NNC(=S)NC(C)=O 7.61%
CC(C)(C)C(=O)CN1CCN(S(=O)(=O)c2ccc(F)cc2)CC1 1.15%
CCOc1ccc(C(=O)CN2CCN(S(=O)(=O)c3ccc(F)cc3)CC2)cc1 6.42%
COc1cc(NC(=O)CN2CCN(S(=O)(=O)c3ccc(C(C)C)cc3)CC2)cc(OC)c1 4.71%
Cc1ccc(S(=O)(=O)N2CCN(Cc3cc(C(C)C)ccc3O)CC2)cc1 -1.91%
Cc1ccc(C)c(NC(=O)CN(C)C(=O)c2cc3c(s2)CCCCC3)c1 17%
C=CCNC(=O)COCc1cc(-c2ccc3c(c2)OCO3)on1 7.76%
CN(C)C(=O)CSc1nnc(-c2ccc(S(=O)(=O)N3CCCC3)cc2)n1C -1.24%
C/C(=N/OC(=O)CC(C)C)c1cc(-c2ccc(Cl)cc2)no1 4.31%
O=C(CCN1CCOCC1)N/N=C/c1cc([N+](=O)[O-])ccc1OC(F)F 5.27%
Cc1ccccc1-c1nnn(CC(=O)N2CCN(C(=O)c3ccco3)CC2)n1 14.3%
CCCOc1ccc(C(=O)Nn2c(C)nc3ccccc3c2=O)cc1 1.86%
Nc1ncc(Br)cc1N=Cc1ccccc1 9.46%
Nc1ncnc(N)c1N=Nc1ccccc1 8.05%
C=CCN(C(=O)c1ccccc1)c1ccc(OC)cc1 -2.78%
O=C(c1ccco1)N1CCN(C(=O)c2cc(-c3ccc(F)cc3)no2)CC1 8.37%
CC(C)CNC(=O)c1cc(-c2ccc3c(c2)OCO3)on1 4.96%
COc1ccc2c(c1)S(=O)(=O)c1ccccc1N2 1.87%
O=C(CSc1nnc(-c2ccccc2)n1-c1ccccc1)N1c2ccccc2Sc2ccccc21 4.91%
Cc1nc(SCC(=O)N2c3ccccc3Sc3ccccc32)n[nH]1 12.6%
O=C(O)CCc1ccc(S(=O)(=O)Nc2ccccc2C(=O)NCCc2ccccc2)cc1 6.21%
CCOC(=O)C(CN1CCCC1)c1ccccc1 (configuration not stated) 6.65%
COc1cccc(/C=N/NC(=O)C(=O)N2CCCCCC2)c1O 28.6%
CCCc1cc(=O)[nH]c(N/N=C/C=C\c2ccccc2)n1 6.47%
O=C(N/N=C\c1c[nH]c2ccccc12)c1ccc(O)cc1 18%
Cc1cc(C)nc(N/N=C/c2c[nH]c3ccccc23)n1 33.8%
Cc1cc(N/N=C/c2c[nH]c3ccccc23)c2ccccc2n1 5.53%
O=C(N/N=C/c1c[nH]c2ccccc12)c1cccc(O)c1 16%
Cc1cc(C)c(COCc2cc(/C=N/O)c(C)cc2C)cc1/C=N/O -0.28%
C=CCN1C(=O)C(Cc2ccccc2)SC1=Nc1ccc(C(=O)O)cc1 (configuration not stated) 25.5%
C/C(=N\NC(=O)c1ccc(N)cc1)C1CC1 9.62%
CCN1CCN(C(=O)Cn2ncc3c([nH]c4ccc(C)cc43)c2=O)CC1 9.03%
Cc1cccc(NC(=S)NCc2ccc3c(c2)cc(C)n3C)c1C 5.14%
Cc1cc(C)nc(SCc2cc(=O)c(OC(=O)c3ccc(Cl)c([N+](=O)[O-])c3)co2)n1 9.56%
Cc1ccnc(SCc2cc(=O)c(OC(=O)c3ccc(S(=O)(=O)N4CCCC4)cc3)co2)n1 48.9%
Cc1cc(C)nc(SCc2cc(=O)c(OC(=O)c3ccc(S(=O)(=O)N(C)C)cc3)co2)n1 22.4%
Cc1ccnc(SCc2cc(=O)c(OC(=O)c3ccc(S(=O)(=O)N(C)C)cc3)co2)n1 15.9%
